# PubChem BioAssay (EPA / NIEHS)
# Records with an inconclusive call do not appear. Active and inactive are the calls of the source. The calls were made as follows: active = hit-call score of the fitted dose curve at least 0.9, where 1 is the maximum; inconclusive = response in the unintended direction; inactive = score below 0.9.
# Target: human Sirtuin 3 (SIRT3), SIRT3 (gene 23410) (UniProt Q9NTG7)
# Experiment: NVS_ENZ_hSIRT3: NovaScreen (NVS) Enzymatic Assay for human Sirtuin 3 (SIRT3) (AID 2283222)
# Procedure, shortened: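 Cell-free enzyme assay with recombinant protein and fluorescent substrate, product separated by electrophoretic mobility shift; read 1 hour after dosing. Screened in duplicate at 25 uM, then singleton concentration-response up to 50 uM; loss of signal versus DMSO.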
# Chain of human Sirtuin 3 (SIRT3), SIRT3 (gene 23410) (Q9NTG7 whole entry, looked up): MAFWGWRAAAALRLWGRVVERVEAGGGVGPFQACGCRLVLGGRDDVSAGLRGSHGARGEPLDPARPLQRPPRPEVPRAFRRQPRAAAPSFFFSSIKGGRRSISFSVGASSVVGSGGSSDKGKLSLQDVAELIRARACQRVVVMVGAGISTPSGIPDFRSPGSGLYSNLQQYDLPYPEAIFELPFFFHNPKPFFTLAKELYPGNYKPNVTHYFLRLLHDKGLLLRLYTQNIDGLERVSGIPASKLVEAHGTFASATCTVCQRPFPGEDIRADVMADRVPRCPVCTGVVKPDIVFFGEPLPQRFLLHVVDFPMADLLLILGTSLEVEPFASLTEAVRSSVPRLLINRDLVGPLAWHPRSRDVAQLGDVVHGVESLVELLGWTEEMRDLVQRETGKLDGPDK
SMILES,outcome,AC50
O=C1NC(=O)C(c2ccccc2)(c2ccccc2)N1,inactive,–
CC(C)OC(=O)C(C)(C)Oc1ccc(C(=O)c2ccc(Cl)cc2)cc1,–,8.69 µM (active)
O=C(N[C@@H](c1ccccc1)[C@@H]1CCCCN1)c1cccc(C(F)(F)F)c1Cl,inactive,–
COC(=O)CCC(=O)OC,inactive,–
CCN(CC)CCOc1ccc(C(=C(Cl)c2ccccc2)c2ccccc2)cc1,inactive,–

# Target: human SRC Proto-Oncogene, Non-receptor Tyrosine Kinase (SRC), SRC (gene 6714) (UniProt P12931)
# Sequence (P12931 whole entry, looked up): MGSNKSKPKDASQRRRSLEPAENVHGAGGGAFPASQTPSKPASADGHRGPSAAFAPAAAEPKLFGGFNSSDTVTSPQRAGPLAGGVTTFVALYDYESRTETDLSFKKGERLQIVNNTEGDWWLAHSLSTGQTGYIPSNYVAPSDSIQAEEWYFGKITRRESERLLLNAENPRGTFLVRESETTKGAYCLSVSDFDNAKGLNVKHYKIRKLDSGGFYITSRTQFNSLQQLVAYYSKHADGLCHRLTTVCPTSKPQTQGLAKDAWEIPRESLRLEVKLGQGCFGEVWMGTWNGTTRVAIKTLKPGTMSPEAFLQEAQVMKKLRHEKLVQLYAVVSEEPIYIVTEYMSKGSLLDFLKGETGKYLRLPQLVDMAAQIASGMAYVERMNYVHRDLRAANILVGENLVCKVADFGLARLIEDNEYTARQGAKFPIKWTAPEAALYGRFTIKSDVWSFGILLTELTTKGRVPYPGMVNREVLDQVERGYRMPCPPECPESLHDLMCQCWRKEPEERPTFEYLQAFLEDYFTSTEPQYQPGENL
# Experiment: NVS_ENZ_hSRC: NovaScreen (NVS) Enzymatic Assay for human SRC Proto-Oncogene, Non-receptor Tyrosine Kinase (SRC) (AID 2283223)
# Procedure, shortened: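 Cell-free kinase activity assay with fluorescent substrate, product separated by electrophoretic mobility shift, read 1 h after dosing. Duplicate single point at 25 uM, then concentration-response up to 50 uM; loss of signal versus DMSO.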
SMILES,outcome,AC50
CC(=O)O,inactive,–
CCCCCCCCCCCCCCOS(=O)(=O)O,–,37.1 µM (active)
CCCCc1nc2cccnc2n1Cc1ccc(-c2ccccc2-c2nnn[nH]2)cc1,inactive,–

# Target: human Vascular Endothelial Growth Factor Receptor 1 (VEGFR1), FLT1 (gene 2321) (UniProt P17948)
# Sequence (P17948 whole entry, looked up): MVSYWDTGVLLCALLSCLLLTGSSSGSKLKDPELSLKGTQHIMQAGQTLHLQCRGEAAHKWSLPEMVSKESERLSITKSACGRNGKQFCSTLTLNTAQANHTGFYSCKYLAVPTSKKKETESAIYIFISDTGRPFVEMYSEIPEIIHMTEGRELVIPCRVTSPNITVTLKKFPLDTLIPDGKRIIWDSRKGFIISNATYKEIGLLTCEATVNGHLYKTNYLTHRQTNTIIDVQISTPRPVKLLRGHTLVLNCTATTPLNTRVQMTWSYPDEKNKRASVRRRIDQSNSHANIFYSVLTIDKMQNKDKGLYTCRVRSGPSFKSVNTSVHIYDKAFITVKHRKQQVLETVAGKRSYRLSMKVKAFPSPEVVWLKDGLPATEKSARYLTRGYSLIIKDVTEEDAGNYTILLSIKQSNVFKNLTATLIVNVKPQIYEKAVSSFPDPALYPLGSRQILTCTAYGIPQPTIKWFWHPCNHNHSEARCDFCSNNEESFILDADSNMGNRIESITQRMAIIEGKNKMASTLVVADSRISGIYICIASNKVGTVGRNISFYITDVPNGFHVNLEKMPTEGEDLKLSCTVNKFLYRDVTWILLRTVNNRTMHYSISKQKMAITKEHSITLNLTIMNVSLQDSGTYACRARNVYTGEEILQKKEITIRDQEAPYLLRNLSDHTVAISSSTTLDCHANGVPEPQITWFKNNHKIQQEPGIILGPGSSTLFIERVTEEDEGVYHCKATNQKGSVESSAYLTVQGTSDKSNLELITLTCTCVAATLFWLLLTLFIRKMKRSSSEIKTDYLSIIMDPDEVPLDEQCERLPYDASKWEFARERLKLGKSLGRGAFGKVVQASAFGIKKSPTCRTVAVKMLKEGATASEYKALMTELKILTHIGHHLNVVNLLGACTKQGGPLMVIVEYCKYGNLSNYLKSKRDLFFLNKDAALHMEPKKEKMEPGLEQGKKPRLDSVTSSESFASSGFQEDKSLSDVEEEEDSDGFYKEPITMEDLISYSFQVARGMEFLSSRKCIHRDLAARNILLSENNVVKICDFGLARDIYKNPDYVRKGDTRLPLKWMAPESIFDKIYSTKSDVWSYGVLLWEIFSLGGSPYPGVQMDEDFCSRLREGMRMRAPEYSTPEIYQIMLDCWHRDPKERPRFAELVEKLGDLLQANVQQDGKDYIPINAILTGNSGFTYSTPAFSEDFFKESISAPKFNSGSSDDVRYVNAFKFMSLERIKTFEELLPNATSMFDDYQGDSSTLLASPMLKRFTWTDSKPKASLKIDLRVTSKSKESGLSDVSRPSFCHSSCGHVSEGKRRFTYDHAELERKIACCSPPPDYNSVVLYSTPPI
# Experiment: NVS_ENZ_hVEGFR1: NovaScreen (NVS) Enzymatic Assay for human Vascular Endothelial Growth Factor Receptor 1 (VEGFR1) (AID 2283226)
# Procedure, shortened: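 Cell-free assay of recombinant human VEGFR1 kinase with substrate, measured 1 h after dosing; fluorescence with electrophoretic mobility-shift separation of substrate and product, referenced to DMSO; primary screen at 25 uM in duplicate, actives then run in concentration series.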
row,SMILES,outcome
1,CN(C)C(=O)NC1(c2ccccc2)CCN(CC[C@@]2(c3ccc(F)c(F)c3)CN(C(=O)c3ccccc3)CCO2)CC1,inactive
2,O=C1NC(=O)C(c2ccccc2)(c2ccccc2)N1,inactive
3,COc1ccc(OC(F)(F)F)cc1CN[C@H]1CCCN[C@H]1c1ccccc1,inactive

# Target: rabbit Imidazoline 2 Central (I2C), CKB (gene 100009085) (UniProt P00567)
# Sequence (P00567 whole entry, looked up): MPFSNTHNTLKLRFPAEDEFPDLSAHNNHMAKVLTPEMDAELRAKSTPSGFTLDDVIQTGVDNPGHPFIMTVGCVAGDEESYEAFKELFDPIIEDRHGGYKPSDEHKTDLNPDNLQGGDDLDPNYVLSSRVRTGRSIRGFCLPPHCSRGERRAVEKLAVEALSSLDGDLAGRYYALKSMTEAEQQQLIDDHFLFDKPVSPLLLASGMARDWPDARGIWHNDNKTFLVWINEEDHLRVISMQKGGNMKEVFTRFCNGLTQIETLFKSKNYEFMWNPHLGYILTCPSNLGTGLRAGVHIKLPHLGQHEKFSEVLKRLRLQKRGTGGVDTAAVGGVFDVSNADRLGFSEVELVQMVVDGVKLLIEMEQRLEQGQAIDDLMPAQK
# Experiment: NVS_ENZ_rabI2C: NovaScreen (NVS) Enzymatic Assay for rabbit Imidazoline 2 Central (I2C) (AID 2283228)
# Procedure, shortened: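 Rabbit brain membranes, cell-free; readout by filter-based scintillation counting 1.5 hours after dosing, loss of signal vs DMSO. Initial duplicate test at 25 uM, then concentration-response with 50 uM top concentration.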
SMILES,outcome,AC50
CN(C)C(=O)NC1(c2ccccc2)CCN(CC[C@@]2(c3ccc(F)c(F)c3)CN(C(=O)c3ccccc3)CCO2)CC1,inactive,–
CC(C)(O)c1ccc(CNC(=O)c2cccnc2Oc2ccc(F)cc2)cc1,inactive,–
COc1ccc(OC(F)(F)F)cc1CN[C@H]1CCCN[C@H]1c1ccccc1,–,15 µM (active)
CCN(CC)CCOc1ccc(C(=C(Cl)c2ccccc2)c2ccccc2)cc1,–,9.71 µM (active)

# Target: human Vascular Endothelial Growth Factor Receptor 2 (VEGFR2), KDR (gene 3791) (UniProt P35968)
# Sequence (P35968 whole entry, looked up): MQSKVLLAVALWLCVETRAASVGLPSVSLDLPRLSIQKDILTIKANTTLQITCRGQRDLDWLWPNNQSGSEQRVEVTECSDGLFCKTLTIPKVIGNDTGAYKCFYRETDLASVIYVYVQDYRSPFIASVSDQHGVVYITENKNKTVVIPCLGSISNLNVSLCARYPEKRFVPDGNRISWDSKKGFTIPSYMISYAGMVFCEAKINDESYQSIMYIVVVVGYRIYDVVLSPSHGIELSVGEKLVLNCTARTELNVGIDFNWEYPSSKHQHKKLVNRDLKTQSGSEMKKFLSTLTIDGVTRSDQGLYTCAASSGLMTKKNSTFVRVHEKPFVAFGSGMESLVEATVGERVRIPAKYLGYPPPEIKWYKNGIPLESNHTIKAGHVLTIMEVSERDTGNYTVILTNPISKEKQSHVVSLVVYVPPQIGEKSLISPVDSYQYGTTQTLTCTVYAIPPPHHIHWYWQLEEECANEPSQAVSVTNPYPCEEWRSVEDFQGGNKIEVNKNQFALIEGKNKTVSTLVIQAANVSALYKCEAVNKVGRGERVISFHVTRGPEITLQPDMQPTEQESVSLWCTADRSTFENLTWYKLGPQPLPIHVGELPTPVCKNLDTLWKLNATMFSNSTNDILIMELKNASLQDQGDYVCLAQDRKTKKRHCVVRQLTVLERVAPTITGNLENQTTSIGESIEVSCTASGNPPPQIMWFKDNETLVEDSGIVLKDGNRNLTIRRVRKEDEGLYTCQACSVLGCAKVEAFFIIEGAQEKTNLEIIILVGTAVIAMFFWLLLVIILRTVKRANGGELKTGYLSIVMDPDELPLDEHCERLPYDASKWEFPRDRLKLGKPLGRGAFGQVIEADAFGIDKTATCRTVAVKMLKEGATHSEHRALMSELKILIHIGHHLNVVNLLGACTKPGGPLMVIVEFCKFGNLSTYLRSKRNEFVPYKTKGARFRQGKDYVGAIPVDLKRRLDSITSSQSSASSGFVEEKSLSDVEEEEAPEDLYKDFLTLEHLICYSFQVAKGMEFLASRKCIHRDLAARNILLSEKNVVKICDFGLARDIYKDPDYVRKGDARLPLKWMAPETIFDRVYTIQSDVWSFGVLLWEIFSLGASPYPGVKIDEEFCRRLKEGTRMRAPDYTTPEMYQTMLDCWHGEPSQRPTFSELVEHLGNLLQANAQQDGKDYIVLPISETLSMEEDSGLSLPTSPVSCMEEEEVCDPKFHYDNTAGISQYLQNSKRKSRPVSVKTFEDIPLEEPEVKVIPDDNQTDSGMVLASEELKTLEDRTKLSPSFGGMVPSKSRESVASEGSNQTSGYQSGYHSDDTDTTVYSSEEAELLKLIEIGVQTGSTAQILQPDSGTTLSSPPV
# Experiment: NVS_ENZ_hVEGFR2: NovaScreen (NVS) Enzymatic Assay for human Vascular Endothelial Growth Factor Receptor 2 (VEGFR2) (AID 2283230)
# Method: NVS_ENZ_hVEGFR2 is a biochemical, single-readout assay that uses extracted gene-proteins in a cell-free assay. Measurements were taken 1 hour after chemical dosing in a 384-well plate.NVS_ENZ_hVEGFR2 is one of one assay component(s) measured or calculated from the NVS_ENZ_hVEGFR2 assay. It is designed to make measurements of enzyme activity, a form of enzyme reporter, as detected with fluorescence intensity signals by Fluorescence and electrophoretic mobility shift technology.Data from the assay component NVS_ENZ_hVEGFR2 was analyzed into 1 assay endpoint. This assay endpoint, NVS_ENZ_hVEGFR2, was analyzed in the positive analysis fitting direction relative to DMSO as the negative control and baseline of activity. Using a type of enzyme reporter, loss-of-signal activity can be used to understand changes in the enzymatic activity as they relate to the gene KDR. Furthermore, this assay endpoint can be referred to as a primary readout, because this assay has produced multiple assay endpoints where this one serves a enzymatic activity function. To generalize the intended target to other relatable targets, this assay endpoint is annotated to the kinase intended target family, where the subfamily is receptor tyrosine kinase.
# Binding assays used specific radioligands (tritiated, iodinated) with non-radioactive competitive displacement ligands in agonist or antagonist protocols (as indicated) and various reference compounds and inhibitors to titrate specific binding to receptors and transporters. Most enzyme assays (CYPs, kinases, phosphatases, proteases, HDACs) used recombinant protein and specific substrates (fluorescence mostly, some colorimetric and radioactive) and inhibitors, followed by a biochemical separation of substrate and product. All assays for the biochemical HTS were initially run in duplicate at a single concentration (10 uM for CYP450 assays and 25 uM for all others). Assay-chemical combinations meeting a pre-defined threshold (e.g., 30% inhibition and other criteria defined below) were then run in singleton concentration-response format with maximum concentration of 20 uM for CYPs and 50 uM for all others. Each assay was run with positive and negative controls, and concurrent controls on every plate. The follow-up (secondary) screen tested active chemical-pairs in concentration series, as well as a few additional assays not tested in the primary screen, some selected negative inactives, and several cases re-run in the concentration series for confirmatory purposes.
SMILES,outcome,AC50
Cc1occc(=O)c1O,inactive,–
CN(C)C(=O)NC1(c2ccccc2)CCN(CC[C@@]2(c3ccc(F)c(F)c3)CN(C(=O)c3ccccc3)CCO2)CC1,inactive,–
CCCCCCCCCCCCCCOS(=O)(=O)O,–,30.2 µM (active)
CN(C)C(=O)NC1(c2ccccc2)CCN(CCC[C@]2(c3ccc(Cl)c(Cl)c3)CCCN(C(=O)c3ccccc3)C2)CC1,inactive,–
COc1ccc(OC(F)(F)F)cc1CN[C@H]1CCCN[C@H]1c1ccccc1,inactive,–

# Target: sheep Cyclooxygenase-2 (Cox2), PTGS2 (gene 443460) (UniProt P79208)
# Sequence (P79208 whole entry, looked up): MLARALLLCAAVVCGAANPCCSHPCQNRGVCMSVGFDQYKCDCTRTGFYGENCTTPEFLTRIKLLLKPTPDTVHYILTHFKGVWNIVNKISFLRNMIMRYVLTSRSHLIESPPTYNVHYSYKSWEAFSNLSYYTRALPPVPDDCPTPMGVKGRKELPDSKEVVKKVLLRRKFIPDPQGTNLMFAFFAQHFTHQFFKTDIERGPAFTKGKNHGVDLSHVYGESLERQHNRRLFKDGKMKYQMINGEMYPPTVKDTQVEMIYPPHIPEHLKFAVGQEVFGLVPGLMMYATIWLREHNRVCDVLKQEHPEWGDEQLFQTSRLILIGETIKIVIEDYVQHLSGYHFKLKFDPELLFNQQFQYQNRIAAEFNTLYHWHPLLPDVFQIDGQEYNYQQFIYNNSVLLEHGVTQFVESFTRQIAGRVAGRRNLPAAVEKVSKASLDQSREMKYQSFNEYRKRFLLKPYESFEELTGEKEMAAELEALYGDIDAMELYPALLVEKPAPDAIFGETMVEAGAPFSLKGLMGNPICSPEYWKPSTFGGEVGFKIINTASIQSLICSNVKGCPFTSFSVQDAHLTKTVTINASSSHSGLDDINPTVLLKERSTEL
# Experiment: NVS_ENZ_oCOX2: NovaScreen (NVS) Enzymatic Assay for sheep Cyclooxygenase-2 (Cox2) (AID 2283231)
# Procedure, shortened: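 Enzyme extracted from ovine placenta tested cell-free; activity read colorimetrically by absorbance 0.66 hour after dosing. Primary screen in duplicate at 25 uM; hits rerun as concentration series to 50 uM, loss of signal versus DMSO baseline.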
row,SMILES,AC50
1,Cc1occc(=O)c1O,17.6 µM (active)
2,CN(C)C(=O)NC1(c2ccccc2)CCN(CCC[C@]2(c3ccc(Cl)c(Cl)c3)CCCN(C(=O)c3ccccc3)C2)CC1,4.73 µM (active)
3,COc1ccc(C(=O)Nc2nc3ccccc3c(NCc3ccccc3)c2C#N)cc1,13.7 µM (active)

# Target: bovine Dopamine Receptor (DR), Non-selective Binding, DRD1 (gene 281125) (UniProt Q95136)
# Sequence (Q95136 whole entry, looked up): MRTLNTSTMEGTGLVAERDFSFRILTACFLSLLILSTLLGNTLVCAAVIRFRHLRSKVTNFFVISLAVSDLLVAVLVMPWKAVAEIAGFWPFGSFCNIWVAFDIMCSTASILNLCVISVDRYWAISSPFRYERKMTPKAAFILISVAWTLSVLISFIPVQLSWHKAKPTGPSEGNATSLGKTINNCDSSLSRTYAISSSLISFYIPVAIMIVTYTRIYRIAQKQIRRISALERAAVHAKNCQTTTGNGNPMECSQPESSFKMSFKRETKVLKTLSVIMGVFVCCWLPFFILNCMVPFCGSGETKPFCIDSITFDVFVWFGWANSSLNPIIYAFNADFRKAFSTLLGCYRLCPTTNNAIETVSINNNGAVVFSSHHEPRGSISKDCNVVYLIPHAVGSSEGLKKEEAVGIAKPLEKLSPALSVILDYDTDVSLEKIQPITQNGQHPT
# Experiment: NVS_GPCR_bDR_NonSelective: NovaScreen (NVS) G Protein-Coupled Receptor Assay for bovine Dopamine Receptor (DR), Non-selective Binding (AID 2283241)
# Procedure, shortened: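 Bovine striatal membranes; radioligand displacement read by filtration and scintillation counting 1 h after dosing, loss of signal vs DMSO. Screened in duplicate at 25 uM, then concentration-response for hits.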
row,SMILES,AC50
1,CN(C)C(=O)NC1(c2ccccc2)CCN(CC[C@@]2(c3ccc(F)c(F)c3)CN(C(=O)c3ccccc3)CCO2)CC1,6.51 µM (active)
2,O=C(N[C@@H](c1ccccc1)[C@@H]1CCCCN1)c1cccc(C(F)(F)F)c1Cl,25 µM (active)
3,CN(C)C(=O)NC1(c2ccccc2)CCN(CCC[C@]2(c3ccc(Cl)c(Cl)c3)CCCN(C(=O)c3ccccc3)C2)CC1,1.3 µM (active)
4,COc1ccc(OC(F)(F)F)cc1CN[C@H]1CCCN[C@H]1c1ccccc1,8.68 µM (active)
5,CCN(CC)CCOc1ccc(C(=C(Cl)c2ccccc2)c2ccccc2)cc1,14.2 µM (active)
